Of roughly 7,900 targets only a part is listed; those with a hit were picked by preference. About 0.6% of all pairs of compound and target were hits. A number with no mark means an inactive call.
Each target was assayed with COC1=CC=C(C=C1)CN2C=CC3=C2C=C(C=C3)C(=O)NO (assay: log2 fold change, soluble protein after heating vs DMSO (PISA); higher = thermal stabilisation; K562 cells, 10 uM, 30 min; active = over 0.2 and 3.5 SD of the protein, either way, in both replicates (recomputed)).
Procedure, shortened: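 K562 cells at 2×10^6 cells/mL were given 10 μM compound for 30 min. Aliquots then went through 3 min of heating across 48°C-58°C, were pooled, and were extracted in PBS with 0.5% NP-40 at 4°C, and the supernatant after 21,000xg for 90 min was quantified by TMTpro 16plex LC-MS/MS with channel sums equalised. Thermal stability relative to control samples, from duplicates, is given as log2 fold change.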

Chain of UniProt P36956 (P36956 whole entry, looked up): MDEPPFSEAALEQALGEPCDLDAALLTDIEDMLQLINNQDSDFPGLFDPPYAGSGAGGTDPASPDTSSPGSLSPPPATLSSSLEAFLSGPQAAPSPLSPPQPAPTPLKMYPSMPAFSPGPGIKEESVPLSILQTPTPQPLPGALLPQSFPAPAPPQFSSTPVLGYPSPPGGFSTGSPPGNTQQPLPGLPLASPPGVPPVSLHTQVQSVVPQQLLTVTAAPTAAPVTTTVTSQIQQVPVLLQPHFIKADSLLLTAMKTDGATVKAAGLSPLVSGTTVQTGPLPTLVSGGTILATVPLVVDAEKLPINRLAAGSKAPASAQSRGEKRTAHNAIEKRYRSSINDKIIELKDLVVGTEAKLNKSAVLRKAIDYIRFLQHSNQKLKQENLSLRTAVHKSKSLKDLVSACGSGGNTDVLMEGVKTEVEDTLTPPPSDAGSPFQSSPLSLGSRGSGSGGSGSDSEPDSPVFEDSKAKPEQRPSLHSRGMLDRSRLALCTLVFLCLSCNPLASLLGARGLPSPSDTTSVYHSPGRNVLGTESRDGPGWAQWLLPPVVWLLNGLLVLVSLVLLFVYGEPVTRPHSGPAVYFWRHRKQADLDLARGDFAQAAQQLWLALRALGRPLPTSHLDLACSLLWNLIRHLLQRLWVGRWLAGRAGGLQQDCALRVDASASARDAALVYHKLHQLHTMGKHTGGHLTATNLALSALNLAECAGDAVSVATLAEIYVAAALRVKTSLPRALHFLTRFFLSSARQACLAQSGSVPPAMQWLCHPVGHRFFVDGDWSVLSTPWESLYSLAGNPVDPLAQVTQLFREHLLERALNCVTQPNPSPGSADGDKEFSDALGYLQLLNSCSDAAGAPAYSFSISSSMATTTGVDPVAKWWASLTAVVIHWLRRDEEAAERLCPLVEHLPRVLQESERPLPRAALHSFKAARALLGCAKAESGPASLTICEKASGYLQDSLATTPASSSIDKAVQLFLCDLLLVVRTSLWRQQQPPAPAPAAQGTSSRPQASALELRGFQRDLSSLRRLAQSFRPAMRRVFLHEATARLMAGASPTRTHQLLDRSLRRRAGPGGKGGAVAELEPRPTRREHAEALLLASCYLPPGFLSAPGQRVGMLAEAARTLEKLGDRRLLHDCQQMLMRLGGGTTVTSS
Chain of UniProt P78383 (P78383 whole entry, looked up): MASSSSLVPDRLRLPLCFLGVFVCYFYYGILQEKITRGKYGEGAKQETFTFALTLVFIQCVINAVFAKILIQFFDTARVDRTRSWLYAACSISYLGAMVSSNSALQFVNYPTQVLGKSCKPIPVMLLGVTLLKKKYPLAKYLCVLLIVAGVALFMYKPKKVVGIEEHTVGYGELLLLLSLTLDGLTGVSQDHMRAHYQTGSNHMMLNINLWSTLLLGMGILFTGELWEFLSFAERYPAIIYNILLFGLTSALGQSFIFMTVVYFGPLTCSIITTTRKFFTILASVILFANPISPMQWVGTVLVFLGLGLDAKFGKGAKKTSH
Chain of UniProt Q5VWP2 (Q5VWP2 whole entry, looked up): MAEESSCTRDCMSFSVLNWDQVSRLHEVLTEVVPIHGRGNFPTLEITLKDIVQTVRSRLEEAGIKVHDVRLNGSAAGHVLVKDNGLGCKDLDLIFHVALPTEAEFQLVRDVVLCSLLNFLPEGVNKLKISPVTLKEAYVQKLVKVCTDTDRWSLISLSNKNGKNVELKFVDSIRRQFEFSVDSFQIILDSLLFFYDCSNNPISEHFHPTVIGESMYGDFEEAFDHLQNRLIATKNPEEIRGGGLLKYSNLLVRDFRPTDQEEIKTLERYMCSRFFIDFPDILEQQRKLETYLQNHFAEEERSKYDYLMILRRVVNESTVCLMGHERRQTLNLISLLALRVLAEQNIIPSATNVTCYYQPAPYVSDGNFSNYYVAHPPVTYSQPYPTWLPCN
Chain of UniProt Q969S0 (Q969S0 whole entry, looked up): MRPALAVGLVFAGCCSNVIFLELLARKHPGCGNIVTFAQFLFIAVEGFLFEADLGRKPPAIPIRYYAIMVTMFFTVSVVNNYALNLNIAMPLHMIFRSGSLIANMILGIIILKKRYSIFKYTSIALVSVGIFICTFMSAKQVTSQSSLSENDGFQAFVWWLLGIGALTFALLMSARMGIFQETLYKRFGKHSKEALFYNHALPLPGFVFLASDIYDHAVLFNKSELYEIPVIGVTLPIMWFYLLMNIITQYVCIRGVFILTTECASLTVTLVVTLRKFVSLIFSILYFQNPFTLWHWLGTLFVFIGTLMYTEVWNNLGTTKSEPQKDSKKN
Chain of UniProt Q9UL54 (Q9UL54 whole entry, looked up): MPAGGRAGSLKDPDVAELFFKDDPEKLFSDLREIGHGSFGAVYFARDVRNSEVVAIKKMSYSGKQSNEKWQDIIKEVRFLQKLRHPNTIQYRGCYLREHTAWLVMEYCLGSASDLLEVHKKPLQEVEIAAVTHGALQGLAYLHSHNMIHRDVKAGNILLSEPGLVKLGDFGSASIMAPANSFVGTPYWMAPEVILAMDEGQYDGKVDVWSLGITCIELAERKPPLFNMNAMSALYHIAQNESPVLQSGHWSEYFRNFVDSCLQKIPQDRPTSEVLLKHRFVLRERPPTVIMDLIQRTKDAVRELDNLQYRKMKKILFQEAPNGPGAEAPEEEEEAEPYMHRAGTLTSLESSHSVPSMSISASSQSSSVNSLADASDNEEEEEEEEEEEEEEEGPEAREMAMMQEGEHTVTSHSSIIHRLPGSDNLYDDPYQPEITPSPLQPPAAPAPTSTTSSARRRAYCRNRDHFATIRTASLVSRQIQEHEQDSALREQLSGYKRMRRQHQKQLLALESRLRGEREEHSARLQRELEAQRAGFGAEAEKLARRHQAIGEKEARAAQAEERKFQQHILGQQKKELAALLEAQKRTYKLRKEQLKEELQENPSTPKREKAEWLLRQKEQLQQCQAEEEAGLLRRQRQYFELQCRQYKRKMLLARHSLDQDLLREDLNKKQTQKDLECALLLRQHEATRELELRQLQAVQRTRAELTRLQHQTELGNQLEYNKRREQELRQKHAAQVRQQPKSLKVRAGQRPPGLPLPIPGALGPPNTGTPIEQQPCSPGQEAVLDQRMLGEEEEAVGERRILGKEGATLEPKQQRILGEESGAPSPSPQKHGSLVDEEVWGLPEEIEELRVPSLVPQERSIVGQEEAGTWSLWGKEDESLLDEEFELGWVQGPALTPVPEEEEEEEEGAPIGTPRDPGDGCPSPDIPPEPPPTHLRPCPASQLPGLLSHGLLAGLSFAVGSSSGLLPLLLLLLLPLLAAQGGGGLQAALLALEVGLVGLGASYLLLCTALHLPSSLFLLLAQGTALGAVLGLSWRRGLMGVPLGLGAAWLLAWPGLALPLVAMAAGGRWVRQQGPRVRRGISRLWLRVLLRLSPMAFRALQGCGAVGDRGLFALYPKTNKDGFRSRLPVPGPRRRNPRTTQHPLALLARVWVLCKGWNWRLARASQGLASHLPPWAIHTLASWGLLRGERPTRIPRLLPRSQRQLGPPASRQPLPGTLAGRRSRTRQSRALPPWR
Chain of UniProt Q9BWG4 (Q9BWG4 whole entry, looked up): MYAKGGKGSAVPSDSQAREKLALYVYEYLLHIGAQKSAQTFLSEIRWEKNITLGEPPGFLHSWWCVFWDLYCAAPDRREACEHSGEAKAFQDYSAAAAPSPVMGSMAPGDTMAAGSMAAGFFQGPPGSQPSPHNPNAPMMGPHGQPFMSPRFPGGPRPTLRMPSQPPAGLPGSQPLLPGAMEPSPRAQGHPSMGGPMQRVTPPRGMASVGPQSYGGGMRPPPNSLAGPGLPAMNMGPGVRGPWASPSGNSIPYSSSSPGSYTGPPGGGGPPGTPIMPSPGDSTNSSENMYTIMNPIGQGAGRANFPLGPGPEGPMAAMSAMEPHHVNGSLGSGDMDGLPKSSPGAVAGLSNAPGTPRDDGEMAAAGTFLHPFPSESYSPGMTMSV
Chain of UniProt O60749 (O60749 whole entry, looked up): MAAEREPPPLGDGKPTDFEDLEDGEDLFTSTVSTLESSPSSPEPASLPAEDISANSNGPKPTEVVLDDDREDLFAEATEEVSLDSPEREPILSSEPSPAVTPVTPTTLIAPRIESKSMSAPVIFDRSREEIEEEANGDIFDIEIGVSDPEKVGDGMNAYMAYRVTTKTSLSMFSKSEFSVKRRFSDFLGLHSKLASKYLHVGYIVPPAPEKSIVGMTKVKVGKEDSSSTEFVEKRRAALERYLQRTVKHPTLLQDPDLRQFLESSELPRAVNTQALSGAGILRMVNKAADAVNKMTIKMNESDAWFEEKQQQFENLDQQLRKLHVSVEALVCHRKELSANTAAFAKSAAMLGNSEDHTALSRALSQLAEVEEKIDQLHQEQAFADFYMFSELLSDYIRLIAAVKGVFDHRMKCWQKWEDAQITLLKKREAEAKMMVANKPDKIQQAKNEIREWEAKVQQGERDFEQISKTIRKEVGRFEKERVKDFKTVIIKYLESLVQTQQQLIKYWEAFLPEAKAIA
Chain of UniProt Q02086 (Q02086 whole entry, looked up): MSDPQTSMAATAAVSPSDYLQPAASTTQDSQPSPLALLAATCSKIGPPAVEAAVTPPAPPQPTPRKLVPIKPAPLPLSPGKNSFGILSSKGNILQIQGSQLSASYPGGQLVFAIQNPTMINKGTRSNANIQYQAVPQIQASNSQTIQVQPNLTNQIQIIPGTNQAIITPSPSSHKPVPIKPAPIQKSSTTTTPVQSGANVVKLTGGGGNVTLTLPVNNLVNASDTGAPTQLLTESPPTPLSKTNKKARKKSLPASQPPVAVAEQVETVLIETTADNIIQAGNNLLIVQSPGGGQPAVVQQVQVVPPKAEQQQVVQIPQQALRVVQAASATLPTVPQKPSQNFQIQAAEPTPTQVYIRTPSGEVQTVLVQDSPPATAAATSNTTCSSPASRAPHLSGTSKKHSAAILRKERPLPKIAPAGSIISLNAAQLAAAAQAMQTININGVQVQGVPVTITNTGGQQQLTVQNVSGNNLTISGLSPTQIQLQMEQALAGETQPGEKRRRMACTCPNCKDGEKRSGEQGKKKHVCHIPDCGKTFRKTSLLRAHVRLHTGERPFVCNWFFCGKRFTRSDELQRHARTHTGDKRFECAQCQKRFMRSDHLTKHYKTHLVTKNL

Target | log2 fold change
SLC35B1 isoform 2 (UniProt P78383) | -0.106
SNX2 isoform 2 (UniProt O60749) | 0.258
SMPD4 isoform 2 (UniProt Q9NXE4) | -0.011
SPIRE1 (UniProt Q08AE8) | -0.509 (active)
SLC8B1 (UniProt Q6J4K2) | 0.044
SNRK (UniProt Q9NRH2) | 0.15
TAOK2 (UniProt Q9UL54) | 0.189
SPIN4 (UniProt Q56A73) | -1.43 (active)
SRCAP (UniProt Q6ZRS2) | -0.083
TENT5C (UniProt Q5VWP2) | -0.133
THAP9 (UniProt Q9H5L6) | 0.434
TBP (UniProt P20226) | -0.014
SREBF1 isoform 4 (UniProt P36956) | -0.089
SMARCB1 (UniProt Q12824) | -0.116
SYK (UniProt P43405) | 0.085
TCOF1 isoform 6 (UniProt Q13428) | -0.318
SLC35B4 (UniProt Q969S0) | -0.076
TEX30 (UniProt Q5JUR7) | -0.063
SP2 (UniProt Q02086) | -0.319
STK17B (UniProt O94768) | 0.01
SSBP4 (UniProt Q9BWG4) | -0.065
